PubChem BioAssay (Tox21)
Results filed as inconclusive are left out. Entries that show only a call come without a potency. The source made the active and inactive calls. Calls come from the whole dose curve; as a rule, active = well fitted cell-killing curve with a large enough effect in the repeat runs; inconclusive = weak or mixed curves, or effect the other way; inactive = flat fitted curve, though single readings scatter.

Assay: qHTS RealTime-Glo MT Cell Viability Assay in HEK293 cells - 16 hour (AID 1224872); note: nearly all actives have a fitted effect of over 50% in size
Conditions: RealTime-Glo luminescence; series mostly up to 76.8 µM
Text: National Center for Advancing Translational Sciences [NCATS]
NIH Chemical Genomics Center [NCGC]
U.S. Environmental Protection Agency [EPA]
National Institutes of Environmental Health Sciences [NIEHS]
National Toxicology Program [NTP]
U.S. Food and Drug Administration [FDA]
Measure of cell viability is critical in the cell-base assay. Analysis of cell viability is necessary for the characterization of cell responses to cytotoxic drugs and environmental stress. A RealTime-Glo MT Cell Viability Assay to monitor cell viability in real time of continues cell culture during 40 hours of compound treatment was used to screen Tox21 10K library compounds in Hek293 cells. The RealTime-Glo MT Cell Viability Assay is a nonlytic, homogeneous, bioluminescent method to measure cell viability in real time using a simple, plate-based method. The assay involves adding NanoLuc luciferase and a cell-permeant prosubstrate to cells in culture. Viable cells reduce the proprietary prosubstrate to generate a substrate for NanoLuc luciferase. This substrate diffuses from cells into the surrounding culture medium, where it is rapidly used by the NanoLuc Enzyme to produce a luminescent signal. The signal correlates with the number of viable cells, making the assay well suited for cytotoxicity studies.
Tox21 Assay Protocol Summary:
The mixture of Hek293 cell suspension and reagents were dispensed at 600cells/6 ul/well in 1536-well tissue culture treated black solid bottom plates using a Multidrop dispenser. After the assay plates were incubated at a 37 C/5% CO2 incubator for 5 hours, 23 nL of compounds dissolved in DMSO, positive and negative controls was transferred to the assay plate by a pintool work station. The plates were incubated at 37 C for 40 hours. The luminescence intensity were measured at 0h, 8h, 16h, 24h, 32h and 40h time points using ViewLux plate reader during compound treatment.
Potency is the fitted concentration of half-maximal effect.

Compound | Potency
C=C(C)C(=O)OCCC[Si](OC)(OC)OC | inactive
CCCCOCCOCCOC(=O)CCCCC(=O)OCCOCCOCCCC | inactive
CC(C)(CO)COC(=O)C(C)(C)CO | inactive
CC1(C)O[C@@H]2C[C@H]3[C@@H]4C[C@H](F)C5=CC(=O)CC[C@]5(C)[C@H]4[C@@H](O)C[C@]3(C)[C@]2(C(=O)CO)O1 | inactive
O=C(O)c1cc(-c2ccccc2)nc2ccccc12 | inactive
Nc1c(S(=O)(=O)O)cc(Br)c2c1C(=O)c1ccccc1C2=O | inactive
NCc1cccc(CN)c1 | inactive
O=C(O)c1ccc([N+](=O)[O-])cc1 | inactive
C=C1CC[C@H](O)CC1=C/C=C1\CCC[C@]2(C)[C@@H]([C@H](C)/C=C/[C@H](C)C(C)C)CC[C@@H]12 | 43.6 µM (active)
CCCCCCCCCCC=CC1CC(=O)OC1=O (stereo not given) | inactive
CC(C)(N=C=O)c1cccc(C(C)(C)N=C=O)c1 | inactive
O=C1CCCCC1 | inactive
OC1CCCC1 | inactive
C[C@@H]1O[C@@H](OC[C@H]2O[C@@H](Oc3c(-c4ccc(O)c(O)c4)oc4cc(O)cc(O)c4c3=O)[C@H](O)[C@@H](O)[C@@H]2O)[C@H](O)[C@H](O)[C@H]1O | inactive
Cc1ccc(C(=O)O)o1 | inactive
CC1=C(CC(=O)O)c2cc(F)ccc2/C1=C\c1ccc(S(C)=O)cc1 (stereo not given) | inactive
O=C(c1ccc(O)cc1)c1ccc(O)cc1O | inactive
CC(C)(C)C1CCC(O)CC1 (stereo not given) | inactive
C=CC(=O)OCCCCCCCC(C)C | inactive
C[C@@H](O)[C@H]1C(=O)N2C(C(=O)O)=C(S[C@@H]3CN[C@H](C(=O)N(C)C)C3)[C@H](C)[C@H]12 | inactive

Compound | Potency
CC1(C)CC(N=C=O)CC(C)(CN=C=O)C1 (stereo not given) | inactive
COCC(=O)O | inactive
CCCCCCCCCCCCOCC1CO1 (stereo not given) | inactive
NS(=O)(=O)c1cc2c(cc1Cl)NC=NS2(=O)=O | inactive
CCCCC(CC)COC(=O)/C=C\C(=O)OCC(CC)CCCC (stereo not given) | inactive
O=C1O[C@H](CO)[C@@H](O)[C@H](O)[C@H]1O | inactive
CCCCCCOC(C)=O | inactive
Oc1ccc2ccccc2c1 | inactive
Cc1cc(NS(=O)(=O)c2ccc(N)cc2)no1 | inactive
CC1Cc2ccccc2N1NC(=O)c1ccc(Cl)c(S(N)(=O)=O)c1 (stereo not given) | inactive
O=[N+]([O-])c1cc(N(CCO)CCO)ccc1NCCO | inactive
Cn1c([N+](=O)[O-])cnc1COC(N)=O | inactive
Cc1cc(=O)[nH]c(C(C)C)n1 | inactive
C=C(C)C(=O)OCCCCCCCCCCCC | inactive
CCOC(=O)/C=C\C(=O)OCC | inactive
CCOC(=O)[C@H](CCc1ccccc1)N[C@@H](C)C(=O)N1Cc2ccccc2C[C@H]1C(=O)O | inactive
Clc1cc(Cl)c(Cl)cc1Cl | inactive
COC(=O)c1ccccc1O | inactive
CNC[C@H](O)[C@@H](O)[C@H](O)[C@H](O)CO | inactive
CCCCCCCCC | inactive
